Shown are actives, neighbours in structure and some others; about 1.8% of the full set was active somewhere.
sdo1 growth = growth rescue of sdo1-depleted yeast, primary screen, S. cerevisiae, bone marrow failure model | S. cerevisiae sdo1-depleted JHY4D growth rescue, OD600 30 h; hits give high values; pdr5 snq2 efflux-pump mutant strain | z-score at 10 µM | 0.21% of 140,000 active | AID 817, 2007;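 active = z-score above 3 at both the 24 hr and the 30 hr optical density reads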
Measles CPE = compounds protecting cells from measles virus cytopathic effect, primary screen, measles RdRp inhibitor project, single point, MLSMR library, absorbance | Measles virus-infected cells, CPE protection | protection (pct of control), % at 4 µM | 1.5% of 140,000 active | AID 841, 2007; in the data active = protection mostly above about 24%, no sharp cut-off; inactive = mostly below about 26%
Phagocytosis inh = inhibitors of macrophage phagocytosis, primary screen, imaging, J774A.1 cells, IgG beads | J774A.1 macrophage IgG-bead phagocytosis | inhibition, % at 5 µM | 0.07% of 110,000 active;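 active = inhibition above the mean of the plate negative controls plus 5 SD, cut at about 13% in these data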;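 note: phagocytic index as fraction of beads internalized from green versus red external bead signal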
A number is an active result; i = inactive; nt = no result shown.

SMILES	sdo1 growth	Measles CPE	Phagocytosis inh
COc1ccc(NC(=S)NNC(=O)c2cccs2)cc1	i	17	i
CCOC(=O)CCCCC(=O)NC(CO)C(=O)NC (configuration not stated)	i	i	i
COCCn1c(C)cc(C(=O)CSc2cc(C)c3ccc(OC)cc3n2)c1C	i	i	i
N#CC(C(=O)NC1CCCCC1)=C1CCCCCC1	i	34.1	i
CNc1nc(C(=O)O)nc(N2CCOCC2)n1	i	i	nt
C=CCOC(=O)/C(=C\C=C\c1ccccc1)NC(=O)c1ccccc1	i	i	i
CCN(CC)c1ccc(NC(=O)c2cccc(C)c2)cc1S(=O)(=O)Nc1ccccc1OC	i	i	i
CCCCC(=O)Nc1sc2c(c1C(=O)OCC)CCC(C=O)=C2Cl	i	i	i
COC(=O)C1=NN(c2ccc(C)cc2)C2(S1)SC(C(C)=O)=C(C)N2c1ccccc1 (configuration not stated)	i	i	i
O=C(CN1CCC(n2nnc3ccccc32)CC1)NCc1cccs1	i	i	i
CC(C)CNC(=O)c1cccc(NC(=O)Cc2ccc(Cl)cc2)c1	i	i	nt
COC(=O)c1cn(NC(=O)c2ccc(F)cc2)c(=O)c2ccccc12	i	44.4	nt
COc1ccc2c(c1)SCCC2=O	i	34	i
COc1cc(NC(=O)c2ccc(S(=O)(=O)N(C)C)cc2)cc(OC)c1OC	i	i	i
COc1ccc(C(=O)Cn2c(NCCO)nc3ccccc32)cc1OC	i	i	nt
COc1ccc2o/c(=N/NC(=S)Nc3ccccc3)c(C(N)=O)cc2c1	i	i	i
Cn1c(=O)c2c(nc(SCCN3CCCCC3)n2Cc2ccccc2)n(C)c1=O	i	76	nt
CC1CN(C(=O)/C(C#N)=C2\N=C(NC(=O)c3ccccc3Cl)c3ccccc32)CC(C)O1 (configuration not stated)	i	i	i
Cc1ccc(CNc2nc3ccccc3n3nnnc23)cc1	i	i	i
CSc1nc(N)nc(SCCS(=O)(=O)c2ccc(Cl)cc2)c1C#N	i	78	nt
Cc1ccc(C(=O)NC(NC(=S)Nc2ccc(S(N)(=O)=O)cc2)C(Cl)(Cl)Cl)cc1 (configuration not stated)	i	i	i
COc1ccc(-c2nnc(Nc3ccc(CC(N)=O)cc3)c3ccccc23)cc1	i	64	i
Cc1cc(C)n(CC(=O)N/N=C/c2ccccn2)n1	i	i	i
Cn1cc(SCC(N)=O)c2ccccc21	i	i	i
O=C(CN1CCCCC1)Nc1cccc([N+](=O)[O-])c1	i	i	i
SMILES	sdo1 growth	Measles CPE	Phagocytosis inh
Cc1ccc(NC(=O)Cc2nnc(SCC(=O)c3ccc(Br)cc3)n2C)cc1	i	i	i
CCOc1ccc(Nc2cc(C)nc(-n3nc(C)cc3C)n2)cc1	i	42.6	i
CN(/C(=N/S(=O)(=O)c1cccs1)c1ccccc1)c1ccccc1	i	29	i
O=C(Oc1cccc(NC(=O)c2ccco2)c1)c1ccc(Br)c(S(=O)(=O)N2CCCCC2)c1	i	i	i
O=C(NCCC(=O)N1CCNC1=O)OCc1ccccc1	i	i	i
COC(=O)CSc1ncnc2c1cnn2Cc1ccccc1	i	i	i
COc1ccc(-n2c(C)n[nH]c2=O)cc1	i	68	nt
CCSc1nnc(CNc2ccc(F)cc2)n1CC1CCCO1 (configuration not stated)	i	46.0	nt
CC1CCN(C(=O)Cn2cc(C#N)c3ccccc32)CC1	i	i	nt
Cc1ccc(SCC(=O)Nc2cccc(-c3nnc(-c4ccco4)o3)c2)cc1	i	i	i
COCCN(C(=S)Nc1cc(C)cc(C)c1)C(C)c1cccnc1 (configuration not stated)	i	i	i
CCCn1c(N2CCN(CC(=O)NCc3cccs3)CC2)nc2ccccc21	i	60.7	i
NC(N)=NC(N)=Nc1ccc(SC(F)(F)F)cc1	i	24	i
Nc1c2c(nc3sc4c(c13)CCCCC4)CCCCC2	i	49	i
Cc1ccccc1NC(=O)/C=C/c1cccc(C(F)(F)F)c1	i	i	i
O=C(CCC(=O)N(CC(=O)NC1CCCC1)C1CCCC1)Nc1ccccn1	i	i	i
COc1cc(NC(=O)CN2C(=O)NC(C)(c3ccc4ccccc4c3)C2=O)c(C)cc1[N+](=O)[O-] (configuration not stated)	i	i	i
CCOC(=O)c1cc2c(ccn2C)n1CC(=O)N(Cc1ccccc1)c1ccc(F)cc1	i	i	i
CCOc1ccc(CSCCNC(=S)Nc2ccccc2)cc1	i	i	i
COc1ccc(C(=O)/C=C/c2ccc(O)cc2)c(O)c1CC=C(C)C	i	25.1	nt
Cc1ccc(S(=O)(=O)N2CCN(C(=O)COc3ccc(-c4nnco4)cc3)CC2)cc1	i	i	i

Bioassay records (PubChem BioAssay)
